Compounds with a hit are over-represented: about 21% of the library has one in this group of screens.
HCV inh = qHTS Assay for Inhibitors of Hepatitis C Virus (HCV); Huh7.5.1 HCVcc-Cre infection, luciferase reporter, 44 h; Potency, µM (highest dose often 41.8 µM), for the others: top-dose activity change, negative = inhibition, actives largely listed as inhibitors; 3.4% of 340,000 active; AID 651820, 2012; also: potency is read from the fitted curve at half-maximal effect; % is scaled to controls: 0 for no effect and ±100 for the full control effect
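Cells seeded at 1,000/well and cultured 4 h, then compounds added followed by HCVcc-Cre virus (~0.5 moi). After 44 h further culture, luciferase substrate was added, plates held 15 min at room temperature, and luminescence read for 15 sec.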
CHX counter = Cycloheximide Counterscreen for Small Molecule Inhibitors of Shiga Toxin. cell reporter, cycloheximide protein synthesis inhibition counterscreen. max response, %. 12% of 300,000 active. AID 2314, 2010; in the data active = max response mostly above about 13%, no sharp cut-off; inactive = mostly below about 14%; also: read at 38.3 µM for the half of the compounds with a filed dose; 0% is about no effect
Pf growth 96h = Primary qHTS for delayed death inhibitors of the malarial parasite plastid, 96 hour incubation. P. falciparum luciferase reporter growth, 96 h. Potency, µM (highest dose often 28.7 µM), for the others: at the top dose activity change, negative = inhibition, usual class: inhibitors. 6.9% of 320,000 active. AID 504834, 2011; also: potency is read from the fitted curve at half-maximal effect; % is scaled to controls: 0 for no effect and ±100 for the full control effect
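Cell-based qHTS: luciferase-tagged P. falciparum in erythrocytes (2% hematocrit, 0.05% parasitemia final) incubated with compounds for 96 hours, 37 C, 5% CO2; luciferase detection reagent then added and luminescence measured.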
Shiga inhibitor = A qHTS for Small Molecule Inhibitors of Shiga Toxin; Vero cells, Shiga toxin protein synthesis inhibition reporter; inhibition, % at 38.7 µM; 9.2% of 290,000 active; AID 2315, 2010; in the data active = inhibition mostly above about 28%, no sharp cut-off; inactive = mostly below about 43%; also: 0% is about no effect
Pf growth 48h = Primary qHTS for delayed death inhibitors of the malarial parasite plastid, 48 hour incubation. 5.9% of 310,000 active. P. falciparum luciferase growth in erythrocytes, 48 h. Potency, µM (top dose mostly 28.7 µM), inactives show at the highest dose activity change, negative = inhibition, usual class: inhibitors; also: potency is read from the fitted curve at half-maximal effect; % is scaled to controls: 0 for no effect and ±100 for the full control effect
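Luciferase-expressing P. falciparum in infected erythrocytes (2% hematocrit, 0.1% parasitemia final) in RPMI 1640/0.5% Albumax were exposed to compound for 48 hours at 37 C, 5% CO2; growth read as luminescence.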
AMA1-RON2 inh = qHTS for Inhibitors of AMA1-RON; Towards Development of Antimalarial Drug Lead: Primary Screen; Potency, µM (doses to about 58.2 µM), inactives show at the top dose activity change, negative = inhibition, most hits filed as inhibitors; 0.2% of 360,000 active; AID 720542, 2013; AlphaScreen AMA1-biotinylated RON2 peptide binding;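 also: potency is read from the fitted curve at half-maximal effect; 0% = vehicle wells and -100% = peptide control; nearly all actives have a fitted effect of over 45% in size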
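AMA1 (3D7) with his tag at 25 nM final met compounds first, then biotinylated RON2 peptide at 25 nM; detection used donor plus acceptor beads, 10 µg/mL apiece, read by AlphaScreen after 30 min at room temperature.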
Numbers without * were called inactive; ? = inconclusive; / = no result shown; + = active, no number; [ ] = remark or other dose. Unless noted, calls follow the shape of the dose curve; as a rule, active = well fitted curve in the direction sought with a large enough effect; inconclusive = small, poorly fitted or top-dose-only effect, or another doubt; inactive = no such curve, though single readings can be large; an effect the other way counts as inactive or inconclusive.

SMILES	HCV inh	CHX counter	Pf growth 96h	Shiga inhibitor	Pf growth 48h	AMA1-RON2 inh
O=S(=O)(Nc1cc2nc3ccccc3nc2n1Cc1ccccc1)c1ccc(Cl)cc1	?	0	0.83µM*	13	1.3µM*	-4%
Cn1c(SCC(=O)NC2CCCCC2)nnc1-c1cccc(N)c1	12%	4	4.1µM*	8	-19%	2%
CCOC(=O)C1CCN(CC(=O)c2ccc(O)c(C)c2O)CC1	5%	-2	?	0	-10%	-5%
CC(=O)c1sc(NC(=O)c2ccccc2C)nc1C	-7%	47*	161%	51	122%	-14%
CCOC(=O)Cn1c(=O)c2c(nc(Br)n2Cc2ccccc2)n(C)c1=O	/	1	/	19	-15%	/
OC(CCN1CCCCC1)c1ccc(-c2ccccc2)cc1 (centres undefined)	?	52*	4.7µM*	72*	/	14%
COc1ccc(NC(=O)c2ccccn2)cc1	6%	24	316%	19	283%	4%
Cc1cccc(NCc2nc(-c3ccccc3)no2)c1	-14%	36*	5%	41	/	11%
Cc1ccc2cc(CN(CC3CCCO3)C(=O)NC3CCCCC3)c(=O)[nH]c2c1C (centres undefined)	-29%	-2	3%	-2	9%	2%
CN1C[C@@H]2C(c3ccc(C(F)(F)F)cc3)C3(c4ccccc4)CC2(C3)[C@H]1c1ccccc1 (some centres undefined)	22%	1	?	1	?	?
N#Cc1ccccc1CSc1nnc(Cc2ccccc2)o1	9%	21*	?	53*	5%	17%
Cc1ccc(NC(=O)c2ccco2)c(NC(=O)c2ccccc2C)c1	?	6	41%	-4	35%	-5%
C/C(=C\C(=O)c1ccccc1)NCc1ccc(F)cc1	?	60*	?	110*	?	7%
Cc1oc(-c2ccccc2)cc1C(=O)Nc1cccc(C(=O)O)c1	13%	12	?	-10	56%	-8%
COc1ccc(N2CCN(c3ncnc4scc(-c5ccc(C)cc5)c34)CC2)cc1	?	-2	?	-3	?	11%
CCOc1ccc(CCNC(=O)COC(=O)c2cccc(S(=O)(=O)N3CCOCC3)c2)cc1OCC	10%	/	?	/	9.3µM*	-4%
COc1ccc(CCC(=O)Nc2cccc(S(=O)(=O)N3CCCCCC3)c2)cc1OC	?	/	?	/	10µM*	-2%
S=C(Nc1ccccc1)Nc1ccc(OCc2ccc(Cl)cc2Cl)cc1	?	-8	?	-21	5.9µM*	47%
CCOc1ccc(CN(C(=O)c2cc(=O)c3cc(C)cc(C)c3o2)C2CCS(=O)(=O)C2)cc1 (centres undefined)	?	-5	0%	-10	3.7µM*	2%
COc1ccccc1/C=C1/C(=N/O)C2CCN1CC2	-5%	1	-4%	-5	12µM*	-1%
COc1ccc(CN2CCN(Cc3ccc(Br)cc3)CC2)c(OC)c1OC	13µM*	7	39%	-3	0%	?
CCOc1ccc(N(CC(=O)NC(C)(C)C)C(=O)CCC(=O)Nc2nccs2)cc1	10%	0	18%	-7	-22%	6%
COc1ccc(CN(C)C(=O)c2cccc(Oc3ccccc3)c2)c(OC)c1OC	?	-5	-2%	2	-15%	-3%
CC[C@@]1(c2ccccc2)NC(=O)N(C)C1=O	/	/	-22%	/	-19%	/
Cc1onc(-c2ccccc2)c1C(=O)N1CCN(c2ccccc2F)CC1	0%	-3	?	-5	-10%	-5%
SMILES	HCV inh	CHX counter	Pf growth 96h	Shiga inhibitor	Pf growth 48h	AMA1-RON2 inh
Cc1c(NCc2nc3ccccc3[nH]2)c(=O)n(-c2ccccc2)n1C	18%	29*	13µM*	57	21%	68%
Cc1ccc(C(=O)c2sc3nc4c(cc3c2N)CCC4)cc1	-1%	47*	?	+	208%	-7%[2.32 µM]
CCSc1nc2ccccc2n1C(=O)/C=C\c1ccc(OC)c(OC)c1	14µM*	-4	?	-13	?	-5%
CC(C)(C)NC(=O)C(c1ccnc2ccccc12)n1c(=O)c(-c2ccco2)nc2ccccc21 (centres undefined)	/	/	/	/	/	4%
CN(C(=O)COC(=O)C(C)(C)Oc1ccc(Cl)cc1)c1c(N)n(Cc2ccccc2)c(=O)[nH]c1=O	-6%	/	-28%	/	-25%	-15%
Cc1ccc(/C=C2\Sc3ccccc3C2=O)s1	-17%	14*	-3%	34*	?	?
CC(=O)c1ccc(-c2ccc(C(=O)NC3CCCCCC3)o2)cc1	10%	28*	?	41*	?	-3%
O=C1CCCCc2sc(Br)c([N+](=O)[O-])c2N1	?	-1	0%	-13	0%	-13%
O=C1CCN(Cc2nc(-c3ccc(Cl)cc3)no2)CCN1	?	5	10µM*	29	20%	-2%
CN(C(=O)c1ccc(Cl)cc1)c1ccc(OCC(=O)Nc2cc(C(=O)O)ccc2Cl)cc1	15%	/	/	/	/	1%
COc1ccc([C@@H]2CC(=O)c3c(O)cc(O[C@@H]4O[C@H](CO[C@@H]5O[C@@H](C)[C@H](O)[C@@H](O)[C@H]5O)[C@@H](O)[C@H](O)[C@H]4O)cc3O2)cc1	/	-3	/	-18	/	/
CC(NC(=O)c1cc(F)c(F)cc1Cl)C1CC2CCC1C2 (centres undefined)	-3%	-3	3%	-1	3%	3%
CCOc1cc(N2CCOCC2)c(OCC)cc1NC(=O)COC(=O)c1ccccc1C	-32%	-4	?	-9	?	-10%
O=c1[nH]c(=S)n(C2CC2)c(O)c1C=Nc1ccc2c(c1)OCO2	6%	14*	7%	37	29%	-3%
Cc1cc(C)cc(NS(=O)(=O)c2ccc(NC(=S)Nc3ccccc3)cc2)c1	-1%	14*	0%	-2	-8%	-10%
CCc1ccc(C2NC(c3ccc(CC)cc3)C([N+](=O)[O-])C(C)(C)C2[N+](=O)[O-])cc1 (centres undefined)	25%	-4	13µM*	-12	?	-2%
Cc1cc(N2CCN(CC(O)C(F)(F)F)CC2)c2ccccc2n1 (centres undefined)	-16%	-3	?	-2	-9%	0%
CC1(C(=O)Nc2cccc(NS(C)(=O)=O)c2)Cc2c(-c3ccc(C(N)=O)cc3)ccnc2O1 (centres undefined)	/	/	/	/	/	4%
CC(Cc1c[nH]c2ccccc12)C(=O)NCc1ccco1 (centres undefined)	7%	6	-14%	23	/	-5%
CCOC(=O)C1CCCN(C(=O)c2cc(C#N)cs2)CC1 (centres undefined)	/	/	/	/	/	-2%
CC1Sc2ccc(S(=O)(=O)N3CCN(c4cccc(Cl)c4)CC3)cc2NC1=O (centres undefined)	?	6	12µM*	2	0%	-5%
